# In PubChem BioAssay AID1159580 (chemical genetic matrix, 2015):
# Values joined by “and” are separate entries in the source; they are usually repeats but may differ in a detail not shown here. Identical values can stand only once. In all, about 5,500 compounds went through this assay and about 2,000 (36%) were called active. Inconclusive results (about 18%) are left out. Rule as the data show it: active = normalized growth mostly below about 0.91 (no sharp cut-off); inconclusive = no clear call, values can overlap the other calls; inactive = mostly above about 0.92. Some of the results follow.
# Experiment: chemical genetic growth profiling, strain panel (AID 1159580);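 also: tested at 20 µM; growth read once vehicle control cultures reached saturation at 30 °C; 1 = growth at the plate median or of vehicle wells; lower values mean less growth of the strain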
# Details: S. cerevisiae deletion strains, growth OD
compound,measurement,setting,value
c1cc2c(cc1[C@H]1OC[C@H]3[C@@H]1CO[C@H]3c1ccc3c(c1)OCO3)OCO2,normalized growth,"locus YAL013W, strain DEP1, stronger effect = lower value",0.93 (inactive)
same,normalized growth,"locus YAL021C, strain ccr4, stronger effect = lower value",0.936 (inactive)
same,normalized growth,"locus YAL026C, strain drs2, stronger effect = lower value",0.803 (active)
same,normalized growth,"locus YAL030W, strain snc1, stronger effect = lower value",0.908 (active)
same,normalized growth,"locus YBL061C, strain skt5, stronger effect = lower value",0.918 (active)
same,normalized growth,"locus YBR009C, strain hhf1, stronger effect = lower value",0.904 (active)
same,normalized growth,"locus YBR021W, strain FUR4, stronger effect = lower value",0.961 (inactive)
same,normalized growth,"locus YBR023C, strain chs3, stronger effect = lower value",0.906 (active)
same,normalized growth,"locus YBR171W, strain sec66, stronger effect = lower value",0.897 (inactive)
same,normalized growth,"locus YBR229C, strain ROT2, stronger effect = lower value",0.941 (inactive)
same,normalized growth,"locus YBR231C, strain swc5, stronger effect = lower value",0.922 (inactive)
same,normalized growth,"locus YBR279W, strain paf1, stronger effect = lower value",0.936 (inactive)
same,normalized growth,"locus YCL011C, strain gbp2, stronger effect = lower value",0.881 (active)
same,normalized growth,"locus YCL016C, strain dcc1, stronger effect = lower value",0.911 (active)
same,normalized growth,"locus YCL029C, strain bik1, stronger effect = lower value",0.933 (inactive)
same,normalized growth,"locus YCL061C, strain MRC1, stronger effect = lower value",0.93 (inactive)
same,normalized growth,"locus YCL069W, strain vba3, stronger effect = lower value",0.919 (active)
same,normalized growth,"locus YCR088W, strain abp1, stronger effect = lower value",0.911 (active)
same,normalized growth,"locus YDL005C, strain med2, stronger effect = lower value",0.915 (inactive)
same,normalized growth,"locus YDL035C, strain GPR1, stronger effect = lower value",0.906 (inactive)
same,normalized growth,"locus YDL040C, strain nat1, stronger effect = lower value",0.92 (active)
same,normalized growth,"locus YDL074C, strain BRE1, stronger effect = lower value",0.874 (inactive)
same,normalized growth,"locus YDL101C, strain DUN1, stronger effect = lower value",0.927 (inactive)
same,normalized growth,"locus YDL134C, strain PPH21, stronger effect = lower value",0.881 (active)
same,normalized growth,"locus YDL185W, strain tfp1, stronger effect = lower value",0.93 (inactive)
same,normalized growth,"locus YDL192W, strain arf1, stronger effect = lower value",0.877 (active)
same,normalized growth,"locus YDR001C, strain nth1, stronger effect = lower value",0.889 (active)
same,normalized growth,"locus YDR069C, strain doa4, stronger effect = lower value",0.956 (inactive)
same,normalized growth,"locus YDR101C, strain arx1, stronger effect = lower value",0.895 (active)
same,normalized growth,"locus YDR137W, strain rgp1, stronger effect = lower value",0.492 (active)
same,normalized growth,"locus YDR159W, strain sac3, stronger effect = lower value",0.856 (active)
same,normalized growth,"locus YDR162C, strain NBP2, stronger effect = lower value",0.894 (inactive)
same,normalized growth,"locus YDR195W, strain ref2",1.06 (inactive)
same,normalized growth,"locus YDR297W, strain sur2, stronger effect = lower value",0.905 (active)
same,normalized growth,"locus YDR318W, strain mcm21, stronger effect = lower value",0.867 (active)
same,normalized growth,"locus YDR334W, strain swr1, stronger effect = lower value",0.861 (active)
same,normalized growth,"locus YDR335W, strain msn5, stronger effect = lower value",0.934 (inactive)
same,normalized growth,"locus YDR388W, stronger effect = lower value",0.923 (active)
same,normalized growth,"locus YDR392W, strain spt3, stronger effect = lower value",0.371 (active)
same,normalized growth,"locus YDR502C, strain sam2, stronger effect = lower value",0.869 (active)
same,normalized growth,"locus YEL003W, strain gim4, stronger effect = lower value",0.911 (active)
same,normalized growth,"locus YEL037C, strain rad23, stronger effect = lower value",0.926 (inactive)
same,normalized growth,"locus YEL061C, strain CIN8 (second series), stronger effect = lower value",0.859 (active)
same,normalized growth,"locus YEL061C, strain CIN8, stronger effect = lower value",0.724 (active)
same,normalized growth,"locus YER015W, strain faa2, stronger effect = lower value",0.925 (active)
same,normalized growth,"locus YER016W, strain bim1, stronger effect = lower value",0.908 (active)
same,normalized growth,"locus YER110C, stronger effect = lower value",0.942 (inactive)
same,normalized growth,"locus YER111C, strain swi4, stronger effect = lower value",0.919 (inactive)
same,normalized growth,"locus YER155C, strain BEM2 (second series), stronger effect = lower value",0.783 (active)
same,normalized growth,"locus YER155C, strain BEM2, stronger effect = lower value",0.862 (active)
same,normalized growth,"locus YER167W, strain BCK2, stronger effect = lower value",0.813 (active)
same,normalized growth,"locus YFR010W, strain ubp6, stronger effect = lower value",0.938 (inactive)
same,normalized growth,"locus YGL078C, strain dbp3, stronger effect = lower value",0.958 (inactive)
same,normalized growth,"locus YGL086W, strain mad1, stronger effect = lower value",0.845 (active)
same,normalized growth,"locus YGL167C, strain pmr1, stronger effect = lower value",0.862 (active)
same,normalized growth,"locus YGL173C, strain kem1, stronger effect = lower value",0.904 (inactive)
same,normalized growth,"locus YGL227W, strain vid30, stronger effect = lower value",0.926 (inactive)
same,normalized growth,"locus YGL240W, strain doc1, stronger effect = lower value",0.89 (inactive)
same,normalized growth,"locus YGL248W, strain PDE1, stronger effect = lower value",0.901 (inactive)
same,normalized growth,"locus YGL253W, strain hxk2, stronger effect = lower value",0.845 (active)
same,normalized growth,"locus YGR078C, strain PAC10, stronger effect = lower value",0.856 (inactive)
same,normalized growth,"locus YGR135W, strain pre9, stronger effect = lower value",0.906 (inactive)
same,normalized growth,"locus YGR252W, strain gcn5, stronger effect = lower value",0.897 (inactive)
same,normalized growth,"locus YHR013C, strain ard1, stronger effect = lower value",0.871 (inactive)
same,normalized growth,"locus YHR027C, strain rpn1, stronger effect = lower value",0.913 (active)
same,normalized growth,"locus YHR030C, strain SLT2, stronger effect = lower value",0.87 (active) and 0.888 (inactive)
same,normalized growth,"locus YHR079C, strain IRE1 (second series), stronger effect = lower value",0.902 (active)
same,normalized growth,"locus YHR079C, strain IRE1, stronger effect = lower value",0.895 (inactive)
same,normalized growth,"locus YHR094C, strain hxt1, stronger effect = lower value",0.922 (active)
same,normalized growth,"locus YHR129C, strain ARP1, stronger effect = lower value",0.911 (active)
same,normalized growth,"locus YHR142W, strain chs7, stronger effect = lower value",0.803 (active)
same,normalized growth,"locus YHR200W, strain rpn10, stronger effect = lower value",0.884 (active)
same,normalized growth,"locus YIL066C, strain RNR3, stronger effect = lower value",0.828 (active)
same,normalized growth,"locus YIL073C, strain SPO22, stronger effect = lower value",0.783 (inactive)
same,normalized growth,"locus YIL125W, strain kgd1, stronger effect = lower value",0.889 (active)
same,normalized growth,"locus YIR030C, strain dcg1, stronger effect = lower value",0.901 (active)
same,normalized growth,"locus YJL092W, strain hpr5, stronger effect = lower value",0.914 (active)
same,normalized growth,"locus YJL095W, strain BCK1 (second series), stronger effect = lower value",0.904 (active)
same,normalized growth,"locus YJL095W, strain BCK1, stronger effect = lower value",0.714 (active) and 0.956 (inactive)
same,normalized growth,"locus YJL115W, strain asf1, stronger effect = lower value",0.904 (active)
same,normalized growth,"locus YJL129C, strain trk1, stronger effect = lower value",0.722 (active)
same,normalized growth,"locus YJL134W, strain LCB3, stronger effect = lower value",0.974 (inactive)
same,normalized growth,"locus YJL154C, strain vps35, stronger effect = lower value",0.936 (inactive)
same,normalized growth,"locus YJL164C, strain tpk1, stronger effect = lower value",0.896 (active)
same,normalized growth,"locus YJL166W, strain qcr8, stronger effect = lower value",0.88 (active)
same,normalized growth,"locus YJL168C, strain set2, stronger effect = lower value",0.927 (active)
same,normalized growth,"locus YJL187C, strain SWE1 (second series), stronger effect = lower value",0.925 (inactive)
same,normalized growth,"locus YJL187C, strain SWE1, stronger effect = lower value",0.932 (inactive)
same,normalized growth,"locus YJR043C, strain POL32, stronger effect = lower value",0.959 (inactive)
same,normalized growth,"locus YJR066W, strain TOR1, stronger effect = lower value",0.888 (inactive)
